Experimental data: PubChem BioAssay AID1159580 (chemical genetic matrix, 2015)
Screen size: about 5,500 compounds; about 2,000 (36%) were called active. Inconclusive results (about 18%) are left out. Cut-off read from the data, not from the text of the source: active = normalized growth mostly below about 0.91 (no sharp cut-off); inconclusive = no clear call, values can overlap the other calls; inactive = mostly above about 0.92. The list shows a part of the results.

Test: chemical genetic growth profiling, strain panel (AID 1159580);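 note: tested at 20 µM; growth read once vehicle control cultures reached saturation at 30 °C; 1 = growth at the plate median or of vehicle wells; lower values mean less growth of the strain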
Conditions: growth OD

Measured: normalized growth

C[N+](C)(C)CCOP(=O)([O-])OP(=O)(O)OC[C@H]1OC(n2ccc(N)nc2=O)[C@H](O)[C@@H]1O (some centres not stated)
inactive: S. cerevisiae deletion strains, locus YJR075W, strain HOC1, hits give low values 0.975 | S. cerevisiae deletion strains, locus YKL009W, strain mrt4, hits give low values 1.03 | S. cerevisiae deletion strains, locus YKL068W, hits give low values 0.991 | S. cerevisiae deletion strains, locus YKL085W, strain MDH1 (second series), hits give low values 1.02 | S. cerevisiae deletion strains, locus YKL085W, strain MDH1, hits give low values 1.02 | S. cerevisiae deletion strains, locus YKL160W, strain elf1, hits give low values 0.984 | S. cerevisiae deletion strains, locus YKL190W, strain CNB1, hits give low values 0.999 | S. cerevisiae deletion strains, locus YKR001C, strain vps1, hits give low values 1.01 | S. cerevisiae deletion strains, locus YKR026C, strain gcn3, hits give low values 0.979 | S. cerevisiae deletion strains, locus YKR091W, strain srl3, hits give low values 0.982 | S. cerevisiae deletion strains, locus YLL001W, strain dnm1, hits give low values 0.963 | S. cerevisiae deletion strains, locus YLL026W, hits give low values 0.985 | S. cerevisiae deletion strains, locus YLL041C, strain sdh2, hits give low values 0.98 | S. cerevisiae deletion strains, locus YLR027C, strain aat2, hits give low values 0.987 | S. cerevisiae deletion strains, locus YLR039C, strain RIC1, hits give low values 1.03 | S. cerevisiae deletion strains, locus YLR058C, strain SHM2, hits give low values 1 | S. cerevisiae deletion strains, locus YLR102C, strain apc9, hits give low values 1.01 | S. cerevisiae deletion strains, locus YLR113W, strain HOG1, hits give low values 0.978 | S. cerevisiae deletion strains, locus YLR221C, strain rsa3, hits give low values 1.01 | S. cerevisiae deletion strains, locus YLR258W, strain gsy2, hits give low values 0.999 | S. cerevisiae deletion strains, locus YLR262C, strain YPT6 (second series), hits give low values 0.98 | S. cerevisiae deletion strains, locus YLR262C, strain YPT6, hits give low values 0.993 | S. cerevisiae deletion strains, locus YLR268W, strain sec22, hits give low values 0.974 | S. cerevisiae deletion strains, locus YLR320W, strain mms22, hits give low values 1.01 | S. cerevisiae deletion strains, locus YLR330W, strain CHS5, hits give low values 1 | S. cerevisiae deletion strains, locus YLR342W, strain FKS1 (second series), hits give low values 1.05 | S. cerevisiae deletion strains, locus YLR342W, strain FKS1, hits give low values 0.974 | S. cerevisiae deletion strains, locus YLR357W, strain rsc2, hits give low values 0.994 | S. cerevisiae deletion strains, locus YLR370C, strain arc18, hits give low values 0.981 | S. cerevisiae deletion strains, locus YLR371W, strain rom2, hits give low values 1.01 | S. cerevisiae deletion strains, locus YLR384C, strain iki3, hits give low values 0.981 | S. cerevisiae deletion strains, locus YLR418C, strain cdc73, hits give low values 0.963 | S. cerevisiae deletion strains, locus YML016C, strain PPZ1, hits give low values 1 | S. cerevisiae deletion strains, locus YML032C, strain rad52, hits give low values 1.02 | S. cerevisiae deletion strains, locus YML120C, strain ndi1, hits give low values 0.999 | S. cerevisiae deletion strains, locus YML124C, strain tub3, hits give low values 1.01 | S. cerevisiae deletion strains, locus YMR058W, strain fet3, hits give low values 0.978 | S. cerevisiae deletion strains, locus YMR078C, strain ctf18, hits give low values 1 | S. cerevisiae deletion strains, locus YMR125W, strain sto1, hits give low values 0.994 | S. cerevisiae deletion strains, locus YMR129W, hits give low values 0.981 | S. cerevisiae deletion strains, locus YMR205C, strain PFK2, hits give low values 0.99 | S. cerevisiae deletion strains, locus YMR223W, strain ubp8, hits give low values 1.02 | S. cerevisiae deletion strains, locus YMR231W, strain pep5, hits give low values 0.989 | S. cerevisiae deletion strains, locus YMR263W, strain SAP30, hits give low values 0.983 | S. cerevisiae deletion strains, locus YMR307W, strain GAS1, hits give low values 1.04 | S. cerevisiae deletion strains, locus YNL067W, strain RPL9B, hits give low values 0.969 | S. cerevisiae deletion strains, locus YNL071W, strain lat1, hits give low values 0.991 | S. cerevisiae deletion strains, locus YNL128W, strain TEP1, hits give low values 0.943 | S. cerevisiae deletion strains, locus YNL153C, strain GIM3, hits give low values 0.985 | S. cerevisiae deletion strains, locus YNL183C, strain NPR1, hits give low values 0.964 | S. cerevisiae deletion strains, locus YNL209W, strain ssb2, hits give low values 1 | S. cerevisiae deletion strains, locus YNL233W, strain BNI4, hits give low values 0.994 | S. cerevisiae deletion strains, locus YNL248C, strain rpa49, hits give low values 1 | S. cerevisiae deletion strains, locus YNL250W, strain rad50, hits give low values 1 | S. cerevisiae deletion strains, locus YNL271C, strain bni1, hits give low values 0.995 | S. cerevisiae deletion strains, locus YNL298W, strain CLA4, hits give low values 1 | S. cerevisiae deletion strains, locus YNL307C, strain MCK1, hits give low values 1.02 | S. cerevisiae deletion strains, locus YNL322C, strain KRE1 (second series), hits give low values 0.975 | S. cerevisiae deletion strains, locus YNL322C, strain KRE1, hits give low values 0.998 | S. cerevisiae deletion strains, locus YNR049C, strain mso1, hits give low values 0.972 | S. cerevisiae deletion strains, locus YNR052C, strain pop2, hits give low values 1.02 | S. cerevisiae deletion strains, locus YOL006C, strain TOP1, hits give low values 1.04 | S. cerevisiae deletion strains, locus YOL012C, strain htz1 0.746 | S. cerevisiae deletion strains, locus YOL147C, strain pex11, hits give low values 1 | S. cerevisiae deletion strains, locus YOR001W, strain rrp6, hits give low values 0.988 | S. cerevisiae deletion strains, locus YOR061W, strain CKA2, hits give low values 1 | S. cerevisiae deletion strains, locus YOR069W, strain VPS5, hits give low values 1 | S. cerevisiae deletion strains, locus YOR070C, strain gyp1, hits give low values 0.998 | S. cerevisiae deletion strains, locus YOR080W, strain dia2, hits give low values 0.985 | S. cerevisiae deletion strains, locus YOR083W, strain WHI5, hits give low values 0.989 | S. cerevisiae deletion strains, locus YOR106W, strain vam3, hits give low values 0.982 | S. cerevisiae deletion strains, locus YOR136W, strain idh2, hits give low values 1 | S. cerevisiae deletion strains, locus YOR144C, strain elg1, hits give low values 1 | S. cerevisiae deletion strains, locus YOR184W, strain ser1, hits give low values 1.03 | S. cerevisiae deletion strains, locus YOR231W, strain MKK1, hits give low values 1 | S. cerevisiae deletion strains, locus YOR265W, strain rbl2, hits give low values 0.985 | S. cerevisiae deletion strains, locus YOR270C, strain vph1, hits give low values 0.98 | S. cerevisiae deletion strains, locus YOR290C, strain snf2, hits give low values 1.01 | S. cerevisiae deletion strains, locus YOR316C, strain cot1, hits give low values 1.01 | S. cerevisiae deletion strains, locus YPL051W, strain arl3, hits give low values 0.999 | S. cerevisiae deletion strains, locus YPL055C, strain LGE1, hits give low values 0.937 | S. cerevisiae deletion strains, locus YPL078C, strain atp4, hits give low values 0.976 | S. cerevisiae deletion strains, locus YPL106C, strain sse1, hits give low values 0.993 | S. cerevisiae deletion strains, locus YPL240C, strain hsp82, hits give low values 0.993 | S. cerevisiae deletion strains, locus YPL241C, strain CIN2, hits give low values 0.992 | S. cerevisiae deletion strains, locus YPL256C, strain CLN2, hits give low values 0.982 | S. cerevisiae deletion strains, locus YPR119W, strain clb2, hits give low values 0.993 | S. cerevisiae deletion strains, locus YPR141C, strain kar3, hits give low values 0.993 | S. cerevisiae deletion strains, locus YPR163C, strain tif3, hits give low values 1.01 | S. cerevisiae deletion strains, locus YPR167C, strain met16, hits give low values 0.992 | S. cerevisiae deletion strains, strain wtn01, hits give low values 0.987 | S. cerevisiae strains, strain wild type, hits give low values 0.972
